The text below walks through data of PubChem BioAssay (NCI).

About 83,000 compounds went through this panel and 20% of them were active in at least one assay; those are over-represented in the sample as a whole.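 Treatment: one concentration, 48 hours, 96-well format. Scoring: percent growth, with anything below 10 considered active.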 Values without a mark were called inactive. Active and inactive are the calls of the source.

Among the test systems are NCI-H23 lung; NCI-H226 lung; NCI-H322M lung; HOP-62 NSCLC; NCI-H460 lung; HOP-92 NSCLC; NCI-H522 lung; A549/ATCC NSCLC; 786-0 renal; COLO 205 colon; DU-145 prostate; K-562 leukemia; MALME-3M melanoma; MDA-MB-231 breast; RXF 393 renal; SF-268 CNS; SF-295 CNS; SF-539 CNS; UACC-257 melanoma; M14 melanoma.
Assay in all cases: NCI-60 one-dose screen, 48 h (100 = growth as untreated, 0 = no growth, -100 = all killed)
Conditions in all cases: 10 µM unless noted

Consider `COc1ccc(C(=O)c2cc(C)c(OC)c(C)c2)c(OC)c1O`, for which the growth is 31.7% with NCI-H23 lung; 7.47% (active) in the test with NCI-H226 lung; 45.8% with NCI-H322M lung; 12.9% in the test with HOP-62 NSCLC; 2.04% (active) in the test on NCI-H460 lung; -0.0707% (active) with HOP-92 NSCLC. In addition, the growth in the test on NCI-H522 lung is -9.43% (active); in the test with A549/ATCC NSCLC, 14.5%; in the test with 786-0 renal, 15.2%; with COLO 205 colon it was 66.8%; with DU-145 prostate it was -5.78% (active); in the test on K-562 leukemia it was 8.52% (active). Moreover, the growth was 54.8% with MALME-3M melanoma; 16.8% with MDA-MB-231 breast; 35.4% with RXF 393 renal; 31.5% in the test on SF-268 CNS; 25.2% in the test with SF-295 CNS; -10.8% (active) in the test on SF-539 CNS. The figures for the growth in the test on UACC-257 melanoma and with M14 melanoma were 50.6% and -1.65% (active), respectively.

Consider `CCOc1cc(CNc2ccc(N3CCOCC3)c(C(=O)O)c2)ccc1OC`, for which the growth in the test with NCI-H23 lung is 100%; in the test with NCI-H226 lung, 93.4%; in the test on NCI-H322M lung, 94.8%; in the test on HOP-62 NSCLC, 103%; with NCI-H460 lung, 102%; with HOP-92 NSCLC, 110%. In addition, the growth with NCI-H522 lung was 99.3%; with A549/ATCC NSCLC, 93%; with 786-0 renal, 112%; in the test with COLO 205 colon, 104%; in the test with DU-145 prostate it was 101%; in the test with K-562 leukemia, 101%. Moreover, the growth in the test with MALME-3M melanoma was 105%; in the test with MDA-MB-231 breast, 92.3%; in the test on RXF 393 renal, 99.3%; with SF-268 CNS, 97.8%; in the test with SF-295 CNS it was 104%; in the test with SF-539 CNS, 104%. In addition, the growth in the test with UACC-257 melanoma is 93.9%; in the test on M14 melanoma, 96.5%.

As for `O=C(CCN1CCCC1)Nc1ccc2c(NCc3ccc(F)cc3)c3ccccc3nc2c1`, the growth in the test on NCI-H23 lung was -39.8% (active); in the test with NCI-H226 lung, 4% (active); with NCI-H322M lung, -4.47% (active); in the test with HOP-62 NSCLC it was -1.6% (active); in the test on NCI-H460 lung, -63.4% (active); in the test with HOP-92 NSCLC, -8.01% (active). Further, the growth in the test on NCI-H522 lung was -50.1% (active); with A549/ATCC NSCLC, -37.6% (active); in the test on 786-0 renal, 6.33% (active); in the test on COLO 205 colon, -62.5% (active); with DU-145 prostate it was -38.4% (active); with K-562 leukemia, 0.876% (active). In addition, the growth in the test on MALME-3M melanoma was -90.4% (active); with MDA-MB-231 breast it was -17.1% (active); with RXF 393 renal, -15.8% (active); with SF-268 CNS it was -3.64% (active); in the test with SF-295 CNS, 22.8%; with SF-539 CNS, 3.09% (active). Further, the growth is -3.51% (active) in the test with UACC-257 melanoma and -25% (active) in the test on M14 melanoma.

As for `CCNNC(=O)[C@@H]1[C@H](c2cc(OC)c(OC)c(OC)c2)c2cc3c(cc2[C@H](O)[C@H]1CO)OCO3`, the growth with NCI-H23 lung was 24%; in the test on NCI-H226 lung it was -21.5% (active); in the test with NCI-H322M lung, 43.7%; in the test with HOP-62 NSCLC, 36.3%; with NCI-H460 lung, 1.59% (active); in the test with HOP-92 NSCLC it was 9.16% (active). In addition, the growth in the test with NCI-H522 lung was -18.7% (active); with A549/ATCC NSCLC, 9.99% (active); with 786-0 renal, 0.908% (active); in the test on COLO 205 colon, -63.6% (active); with DU-145 prostate, -24% (active); with K-562 leukemia it was 13.7%. Further, the growth was 56.3% with MALME-3M melanoma; 39.6% in the test on MDA-MB-231 breast; 15.3% in the test with RXF 393 renal; 31.1% in the test with SF-268 CNS; 9.93% (active) in the test with SF-295 CNS; -10.9% (active) in the test with SF-539 CNS. Also, the growth in the test with UACC-257 melanoma is 53%; in the test with M14 melanoma, -19.5% (active).

With `CNC(=O)NCC1OC(n2cnc3c(NC(=O)Nc4ccccc4)ncnc32)C(O[Si](C)(C)C(C)(C)C)C1O[Si](C)(C)C(C)(C)C` (stereo not given), the growth in the test on NCI-H23 lung is 36.3%; with NCI-H226 lung, 49%; in the test on NCI-H322M lung, 87.3%; in the test with HOP-62 NSCLC it was 61.7%; with NCI-H460 lung, -6.74% (active); in the test with HOP-92 NSCLC, -2.68% (active). Further, the growth in the test with NCI-H522 lung is 46.2%; in the test with A549/ATCC NSCLC, 23%; in the test with 786-0 renal, 16.5%; with COLO 205 colon, -100% (active); with DU-145 prostate, 52.2%; in the test with K-562 leukemia, 34.5%. Further, the growth is 48.9% with MALME-3M melanoma; 37.7% in the test on MDA-MB-231 breast; -37% (active) with RXF 393 renal; 36% in the test on SF-268 CNS; 45.1% with SF-295 CNS; 33.4% with SF-539 CNS. Further, the growth was 42.8% in the test on UACC-257 melanoma and 33% in the test with M14 melanoma.

Consider `N#Cc1c(NC(=O)c2cccc(Br)c2)sc2c1CCCC2`, for which the growth with NCI-H23 lung is 91%; in the test with NCI-H226 lung, 89.8%; with NCI-H322M lung, 79.1%; in the test with HOP-62 NSCLC, 83.3%; in the test on NCI-H460 lung, 75.3%; in the test on HOP-92 NSCLC, 86.2%. The growth in the test with NCI-H522 lung is 75.9%; in the test on A549/ATCC NSCLC, 75.2%; with 786-0 renal it was 82.6%; in the test with COLO 205 colon, 94.2%; in the test with DU-145 prostate, 89.7%; in the test with K-562 leukemia, 22.5%. Besides, the growth in the test on MALME-3M melanoma was 62.4%; with MDA-MB-231 breast, 82.2%; in the test on RXF 393 renal, 96.8%; in the test on SF-268 CNS it was 97.6%; in the test on SF-295 CNS, 80.8%; with SF-539 CNS it was 86.6%. Further, the values for the growth in the test on UACC-257 melanoma and in the test on M14 melanoma were 83.4% and 72.2%, respectively.

With `C[C@H]1[C@H](C)CC[C@]2(CO)CC[C@]3(C)C(=CC[C@@H]4[C@@]5(C)Cc6c([nH]c7ccccc67)C(C)(C)[C@@H]5CC[C@]43C)[C@H]12`, the growth is 74.6% with NCI-H23 lung; 76.9% with NCI-H226 lung; 72.3% with NCI-H322M lung; 89% with HOP-62 NSCLC; 66.8% with NCI-H460 lung; 101% in the test on HOP-92 NSCLC. Further, the growth was -12.7% (active) with NCI-H522 lung; 81% in the test with A549/ATCC NSCLC; 76.1% in the test on 786-0 renal; 95.1% with COLO 205 colon; 71.1% in the test with DU-145 prostate; 52.4% with K-562 leukemia. In addition, the growth in the test on MALME-3M melanoma was 46.9%; with MDA-MB-231 breast, 88.8%; with RXF 393 renal it was 84.1%; with SF-268 CNS, 74.5%; in the test on SF-295 CNS it was 81.2%; in the test with SF-539 CNS it was 96%. The growth with UACC-257 melanoma is 108%; in the test on M14 melanoma, 92.8%.

For `CCCCCCCCOc1ccc(/C=N/Nc2cc(C)nc3ccc(Cl)cc23)cc1`, the growth was 65.2% in the test on NCI-H23 lung; 87.2% in the test with NCI-H226 lung; 42.2% in the test with NCI-H322M lung; -46.5% (active) with HOP-62 NSCLC; -63.4% (active) in the test on NCI-H460 lung; 67.3% with HOP-92 NSCLC. Besides, the growth is -56.7% (active) with NCI-H522 lung; -37.3% (active) in the test on A549/ATCC NSCLC; -94% (active) with 786-0 renal; -36.2% (active) in the test with COLO 205 colon; -87.3% (active) in the test on DU-145 prostate; -52.6% (active) in the test on K-562 leukemia. For the same molecule, the growth in the test with MALME-3M melanoma was 91%; in the test with MDA-MB-231 breast it was -59.3% (active); with RXF 393 renal, -68.9% (active); in the test on SF-268 CNS, 104%; with SF-295 CNS, -72.8% (active); in the test with SF-539 CNS, -81% (active). Further, the results for the growth in the test with UACC-257 melanoma and in the test with M14 melanoma were 116% and 87.7%, respectively.
